# Compound activity as filed in PubChem BioAssay.
# Only some compounds are listed: those with a hit (about 6.2% of all), similar ones and a draw of the others.
# KB-3-1 tox: kills parental KB-3-1 adenocarcinoma cells | KB-3-1 viability, CellTiter-Glo ATP luminescence, 72 h | Potency, µM (titrated, usually from 46.1 µM), hits mostly cytotoxic | 1.4% of 400,000 active | AID 1347075; note: nearly all actives have a fitted effect of over 60% in size
#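 Cells are dispensed, compounds pinned in, plates held at 37 °C for 72 h, then CellTiter-Glo is added and luminescence read after 10 minutes. Cell line: parental KB-3-1 in phenol-red-free DMEM, 10% FBS.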
# HT1080-NT tox: kills 2HG-producing HT-1080-NT fibrosarcoma cells. 1.6% of 360,000 active. AID 686970. Potency, µM (titrated, usually from 46.1 µM), hits mostly cytotoxic. HT-1080-NT fibrosarcoma viability, CellTiter-Glo ATP luminescence, 48 h;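 note: NT is the 2HG producing partner of a matched IDH1 knockdown line; nearly all actives have a fitted effect of over 55% in size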
#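 750 cells/well, RPMI + 5% FBS; 2 h settle, compound pin-transfer, 48 h at 37 degrees C. CellTiter-Glo 10 min RT, luminescence. Normalized to DMSO and media-only wells.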
# HT1080 IDH1KD tx: toxicity to HT-1080 IDH1 knockdown cells (counter line); AID 686971; Potency, µM (top dose mostly 46.1 µM), hits mostly cytotoxic; 2% of 360,000 active; HT-1080 IDH1 knockdown viability, ATP luminescence, 48 h
#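 Viability of IDH1-knockdown HT-1080 fibrosarcoma cells was assessed by CellTiter-Glo after 48 h at 37 °C with titrated compound; concentration-effect curves were classified by fit quality and response size.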
# ATXN2 expr inh: inhibitors of ATXN2 expression; 0.72% of 360,000 active; HEK-293 ATXN2-luciferase reporter, luminescence, 24 h; Potency, µM (titrated, usually from 57 µM), most hits filed as inhibitors; note: nearly all actives have a fitted effect of over 55% in size
#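 qHTS (up to 57 uM final) was run with 24 h compound exposure of reporter cells at 37 °C. Each well was multiplexed: SteadyGlo luminescence measured ATXN2-luciferase expression after a fluorogenic Gly-Phe-AFC viability readout (25 uM final).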
# S2 tox: reduces viability in counter-screen for ATXN expression inhibitors. S2 cells (HEK-293 line with an ATXN2-luciferase reporter) viability, CellTiter-Fluor protease fluorescence, 24 h. Potency, µM (top dose mostly 56.7 µM), actives largely listed as cytotoxic. 0.49% of 400,000 active. AID 651635; note: nearly all actives have a fitted effect of over 40% in size
# KB-V1 cytotox: kills drug-selected multidrug resistant KB-V1 cells; KB-V1 MDR cells viability, CellTiter-Glo, 72 h; Potency, µM (highest dose often 46.1 µM), hits mostly cytotoxic; 3.4% of 400,000 active; note: nearly all actives have a fitted effect of over 60% in size
#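 In this primary screen, KB-V1 cells overexpressing P-gp are incubated with library compounds (lowest to highest concentration) for 72 h at 37 degrees C before a luminescent ATP viability read.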
# Hits are given with their value; i = inactive; ? = inconclusive; nt = no result shown; ! = not confirmed by another sample; [ ] = dose if it differs, or a comment. Calls come from the whole dose curve; as a rule, active = well fitted curve in the direction sought with a large enough effect; inconclusive = small, poorly fitted or top-dose-only effect, or another doubt; inactive = no such curve, though single readings can be large; an effect the other way counts as inactive or inconclusive.
SMILES,KB-3-1 tox,HT1080-NT tox,HT1080 IDH1KD tx,ATXN2 expr inh,S2 tox,KB-V1 cytotox
O=C(NC1CCCc2ccccc21)C1CCN(S(=O)(=O)c2ccccc2)CC1 (stereo not given),i,i,i,i,i,?
Cc1ccc2nc(NC(=O)CSc3nccn3Cc3ccc(F)cc3)sc2c1,i,nt,nt,i,i,?
O=C(NCCCc1nc2ccccc2n1CCCOc1ccccc1)C1CCCCC1,i,nt,nt,nt,nt,?
COc1cccc(NC(=O)CSc2nc3n[nH]c(C)c3c(=N)n2-c2cccc(OC)c2)c1,i,?,i[9.24 µM],i,i,i
O=C(NCCc1ccc2c(c1)OCCO2)c1cc(F)cc(F)c1,?,i,i,i,i,12µM
COc1c(O[C@@H]2O[C@H](CO)[C@@H](O)[C@H](O)[C@H]2O)cc2c(c1OC)-c1ccc(SC)c(=O)cc1[C@@H](NC(C)=O)CC2,nt,nt,nt,nt,i,nt
Cc1ccc(NC(=O)/C=C/c2ccc([N+](=O)[O-])s2)cc1,?,?,?,i,i,?
COc1cc(OC)c2c(-c3cccc(-c4ccc(CO)cc4)c3)cc(=O)oc2c1,?,?,0.52µM,?,i,2.6µM
CCS(=O)(=O)N1CCCC(c2nc(-c3cccc(OC)c3)no2)C1 (stereo not given),i,i,i,i,i,i
Cc1ccccc1CNC(=O)c1ccc(Cn2c(SCc3ccccc3)nc3cccnc32)cc1,i,nt,nt,i,?,i
CCNC(=O)C1CCN(Cc2cc3ccccc3n2Cc2ccc(C)cc2)CC1,i,nt,nt,i,i,i
Cc1cccc(Nc2ncnc3c2cnn3Cc2ccccc2)c1,i,i,i,nt,i,i
COc1ccc(C(NC(=O)C2CCN(CCOc3ccc(Cl)cc3)CC2)c2cccs2)cc1 (stereo not given),i,21µM,?,i,?,i
Cc1cccc(C)c1NC(=O)N1CCC(c2nc3ccccc3o2)CC1,i,i,i,i,i,21µM
CCOC(=O)C1(Cc2cccc(F)c2)CCN(Cc2cnc(C)s2)CC1,i,i,i,i,i,?
Cc1ccc(/C=N/Nc2ccnc3cc(Cl)ccc23)c(C)c1,?,?,?,35µM,?,i
Cc1c(N2C(=O)/C(=C/c3ccccc3)SC2=S)c(=O)n(-c2ccccc2)n1C,i,?,?,i,i,i
Cc1ccc(C)c(OC(=O)C2CSC3(C)CCC(=O)N23)c1C (stereo not given),16µM,i,i,nt,i,i
CCCCN(CCCC)S(=O)(=O)c1ccc2oc(C(=O)N3CCOCC3)c(C)c2c1,i,i,i,i,i,4.6µM
Cc1cc(OCC(=O)Nc2ccc(C(=O)OC3CCCCC3)cc2)cc(C)c1Cl,i,nt,nt,i,i,i
O=C(/C=C/c1cccs1)Nc1nncs1,i,i,i,i,i,i
COc1ccc(CCNc2oc(COc3ccccc3)nc2C#N)cc1,i,i,i,i,i,16.4µM
O=C(Oc1c(-c2ccccc2)oc2ccccc2c1=O)c1ccccc1,?,i,i,i,i,11.6µM
COc1cccc(CCNc2ncnc3sc(C(=O)N4CCN(C)CC4)c(C)c23)c1,nt,nt,nt,nt,i,nt
Cc1ccc2nc(NC(=O)CCNS(=O)(=O)c3ccc(Br)s3)sc2c1,i,?,?,i,?,18.4µM
SMILES,KB-3-1 tox,HT1080-NT tox,HT1080 IDH1KD tx,ATXN2 expr inh,S2 tox,KB-V1 cytotox
COc1cc(NS(=O)(=O)c2ccc3[nH]c4c(c3c2)CCCC4)cc(OC)c1OC,0.0651µM,nt,nt,?,?,?
CCOC(=O)C(C)Oc1cccc2c(=O)n(CC(=O)Nc3ccc4c(c3)OCCO4)ccc12 (stereo not given),i,i,i,?,i,i
O=C(Nc1cccc(S(=O)(=O)N2CCCCC2)c1)Nc1ccc(Cl)cc1Cl,?,21µM,16µM,?,?,?
CN(C)[C@@H](CCOc1cccc2ccccc12)c1ccccc1,nt,nt,nt,31.6µM!,?,nt
O=C(c1cccc(S(=O)(=O)N2CCc3ccccc32)c1)N1CCN(c2ccccn2)CC1,6.51µM,?,9.2µM,i,?,?
c1ccc(-c2nc(N3CCN(c4ccccc4)CC3)nc(-n3ccnc3)n2)cc1,?,11µM,?,i,i,23µM
Cc1oc(-c2ccc(Cl)cc2)nc1CN1CCC(C(=O)NCc2ccco2)CC1,i,i,i,i,i,9.2µM
CCn1c(N2CCN(S(=O)(=O)c3ccc(F)cc3)CC2)nc2ccccc21,?,i,i,i,i,12µM
CC1(C(=O)Nc2cccc(C#N)c2)CCN1C(=O)Cc1ccc(-c2ccccc2)cc1 (stereo not given),i,?,?,?,?,i
